# Measured values as given in the supplement of paper PMC12282887.
# ± gives the standard deviation of the averaged measurements.
# How the values were obtained:
# Assay in all cases: promoter activity interaction Z-score (Lux/OD deviation from empty-vector control); higher = stronger promoter induction by the compound
# [1] = system: E. coli BW25113 acrABp lux reporter
# Summary of the method: (§1)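 Wild-type E. coli BW25113 and three single-gene deletion strains, each carrying a low-copy luxCDABE promoter reporter, were grown at 37°C in 40 µl LB Lennox per well of a 384-well plate. Every compound was applied at four 1:2 dilutions in biological duplicates, and OD600 and luminescence were read every 30 min for 12 h. Integration covered 0–8 h for wild type and 1–9 h for deletion strains, and wells under 10% of the median growth value were removed. Scores are Z-transformed residuals of growth-normalised luminescence fitted against a control.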
# [2] = system: E. coli BW25113 marRABp lux reporter
# Summary of the method: as §1
# [3] = system: E. coli BW25113 micFp lux reporter
# Summary of the method: as §1
# [4] = system: E. coli BW25113 ompFp lux reporter
# Summary of the method: as §1
# [5] = system: E. coli BW25113 robp lux reporter
# Summary of the method: as §1
# [6] = system: E. coli BW25113 soxSp lux reporter
# Summary of the method: as §1
# [7] = system: E. coli BW25113 tolCp lux reporter
# Summary of the method: as §1
# [8] = 32.1 µg/ml, genetic background: wild type
# [9] = 32.1 µg/ml, genetic background: ΔmarA
# [10] = 32.1 µg/ml, genetic background: Δrob
# [11] = 32.1 µg/ml, genetic background: ΔsoxS
# [12] = 64.2 µg/ml, genetic background: wild type
# [13] = 64.2 µg/ml, genetic background: ΔmarA
# [14] = 64.2 µg/ml, genetic background: Δrob
# [15] = 64.2 µg/ml, genetic background: ΔsoxS
# [16] = 128.4 µg/ml, genetic background: wild type
# [17] = 128.4 µg/ml, genetic background: ΔmarA
# [18] = 128.4 µg/ml, genetic background: Δrob
# [19] = 128.4 µg/ml, genetic background: ΔsoxS
# [20] = 256.8 µg/ml, genetic background: wild type
# [21] = 256.8 µg/ml, genetic background: ΔmarA
# [22] = 256.8 µg/ml, genetic background: Δrob
# [23] = 256.8 µg/ml, genetic background: ΔsoxS
compound,measurement,setting,value
CN(C)C(=O)C(CCN1CCC(O)(c2ccc(Cl)cc2)CC1)(c1ccccc1)c1ccccc1 [Loperamide],promoter activity interaction Z-score,[1]; [8],0.0421 ± 0.17
same,promoter activity interaction Z-score,[1]; [9],0.36 ± 0.083
same,promoter activity interaction Z-score,[1]; [10],-0.0142 ± 0.12
same,promoter activity interaction Z-score,[1]; [11],0.372 ± 0.34
same,promoter activity interaction Z-score,[1]; [12],-0.16 ± 0.23
same,promoter activity interaction Z-score,[1]; [13],0.126 ± 1.6
same,promoter activity interaction Z-score,[1]; [14],-0.00894 ± 0.11
same,promoter activity interaction Z-score,[1]; [15],0.114 ± 0.11
same,promoter activity interaction Z-score,[1]; [16],-0.237 ± 0.23
same,promoter activity interaction Z-score,[1]; [17],0.287 ± 0.52
same,promoter activity interaction Z-score,[1]; [18],-0.146 ± 0.17
same,promoter activity interaction Z-score,[1]; [19],0.111 ± 0.11
same,promoter activity interaction Z-score,[1]; [20],0.213 ± 0.0047
same,promoter activity interaction Z-score,[1]; [21],-1.07 ± 0.54
same,promoter activity interaction Z-score,[1]; [22],0.0923 ± 0.42
same,promoter activity interaction Z-score,[1]; [23],-0.358 ± 0.52
same,promoter activity interaction Z-score,[2]; [8],-0.202 ± 0.03
same,promoter activity interaction Z-score,[2]; [9],-0.0422 ± 0.33
same,promoter activity interaction Z-score,[2]; [10],-0.0553 ± 0.2
same,promoter activity interaction Z-score,[2]; [11],-0.22 ± 0.2
same,promoter activity interaction Z-score,[2]; [12],-0.233 ± 0.17
same,promoter activity interaction Z-score,[2]; [13],0.346 ± 0.1
same,promoter activity interaction Z-score,[2]; [14],-0.132 ± 0.024
same,promoter activity interaction Z-score,[2]; [15],-0.171 ± 0.18
same,promoter activity interaction Z-score,[2]; [16],-0.314 ± 0.22
same,promoter activity interaction Z-score,[2]; [17],0.0947 ± 0.21
same,promoter activity interaction Z-score,[2]; [18],-0.192 ± 0.036
same,promoter activity interaction Z-score,[2]; [19],-0.213 ± 0.17
same,promoter activity interaction Z-score,[2]; [20],-0.0275 ± 0.19
same,promoter activity interaction Z-score,[2]; [21],0.711 ± 0.64
same,promoter activity interaction Z-score,[2]; [22],-0.0389 ± 0.11
same,promoter activity interaction Z-score,[2]; [23],-0.046 ± 0.47
same,promoter activity interaction Z-score,[3]; [8],0.145 ± 0.076
same,promoter activity interaction Z-score,[3]; [9],0.0394 ± 0.035
same,promoter activity interaction Z-score,[3]; [10],0.0787 ± 0.17
same,promoter activity interaction Z-score,[3]; [11],-0.0846 ± 0.15
same,promoter activity interaction Z-score,[3]; [12],0.186 ± 0.1
same,promoter activity interaction Z-score,[3]; [13],0.0703 ± 0.0014
same,promoter activity interaction Z-score,[3]; [14],0.0931 ± 0.092
same,promoter activity interaction Z-score,[3]; [15],-0.0463 ± 0.045
same,promoter activity interaction Z-score,[3]; [16],0.0787 ± 0.19
same,promoter activity interaction Z-score,[3]; [17],0.0574 ± 0.025
same,promoter activity interaction Z-score,[3]; [18],0.0936 ± 0.24
same,promoter activity interaction Z-score,[3]; [19],-0.14 ± 0.12
same,promoter activity interaction Z-score,[3]; [20],-0.186 ± 0.52
same,promoter activity interaction Z-score,[3]; [21],-0.0712 ± 0.25
same,promoter activity interaction Z-score,[3]; [22],-0.12 ± 0.022
same,promoter activity interaction Z-score,[3]; [23],-0.469 ± 0.21
same,promoter activity interaction Z-score,[4]; [8],-0.00512 ± 0.32
same,promoter activity interaction Z-score,[4]; [9],0.262 ± 0.052
same,promoter activity interaction Z-score,[4]; [10],0.0272 ± 0.031
same,promoter activity interaction Z-score,[4]; [11],-0.21 ± 0.06
same,promoter activity interaction Z-score,[4]; [12],0.0346 ± 0.0034
same,promoter activity interaction Z-score,[4]; [13],-0.0766 ± 0.0049
same,promoter activity interaction Z-score,[4]; [14],-0.471 ± 0.21
same,promoter activity interaction Z-score,[4]; [15],-0.28 ± 0.26
same,promoter activity interaction Z-score,[4]; [16],-0.593 ± 0.28
same,promoter activity interaction Z-score,[4]; [17],-0.537 ± 0.65
same,promoter activity interaction Z-score,[4]; [18],-1.29 ± 0.17
same,promoter activity interaction Z-score,[4]; [19],-1.21 ± 0.3
same,promoter activity interaction Z-score,[4]; [20],0.202 ± 0.2
same,promoter activity interaction Z-score,[4]; [21],0.819 ± 0.3
same,promoter activity interaction Z-score,[4]; [22],-0.591 ± 0.47
same,promoter activity interaction Z-score,[4]; [23],0.54 ± 0.76
same,promoter activity interaction Z-score,[5]; [8],-0.195 ± 0.23
same,promoter activity interaction Z-score,[5]; [9],-0.672 ± 0.52
same,promoter activity interaction Z-score,[5]; [10],0.735 ± 0.061
same,promoter activity interaction Z-score,[5]; [11],0.0686 ± 0.097
same,promoter activity interaction Z-score,[5]; [12],0.0117 ± 0.077
same,promoter activity interaction Z-score,[5]; [13],-0.171 ± 0.68
same,promoter activity interaction Z-score,[5]; [14],0.22 ± 0.015
same,promoter activity interaction Z-score,[5]; [15],0.000621 ± 0.037
same,promoter activity interaction Z-score,[5]; [16],-0.524 ± 0.45
same,promoter activity interaction Z-score,[5]; [17],-0.323 ± 0.55
same,promoter activity interaction Z-score,[5]; [18],-0.996 ± 0.2
same,promoter activity interaction Z-score,[5]; [19],-0.571 ± 0.73
same,promoter activity interaction Z-score,[5]; [20],-1.15 ± 0.5
same,promoter activity interaction Z-score,[5]; [21],-0.901 ± 1.4
same,promoter activity interaction Z-score,[5]; [22],-2.1 ± 0.29
same,promoter activity interaction Z-score,[5]; [23],-1.78 ± 0.21
same,promoter activity interaction Z-score,[6]; [8],0.154 ± 0.15
same,promoter activity interaction Z-score,[6]; [9],-0.043 ± 0.059
same,promoter activity interaction Z-score,[6]; [10],0.355 ± 0.12
same,promoter activity interaction Z-score,[6]; [11],0.325 ± 0.045
same,promoter activity interaction Z-score,[6]; [12],-0.0625 ± 0.16
same,promoter activity interaction Z-score,[6]; [13],-0.0378 ± 0.015
same,promoter activity interaction Z-score,[6]; [14],0.149 ± 0.035
same,promoter activity interaction Z-score,[6]; [15],-0.0736 ± 0.2
same,promoter activity interaction Z-score,[6]; [16],0.0173 ± 0.089
same,promoter activity interaction Z-score,[6]; [17],0.196 ± 0.047
same,promoter activity interaction Z-score,[6]; [18],-0.0928 ± 0.32
same,promoter activity interaction Z-score,[6]; [19],-0.2 ± 0.021
same,promoter activity interaction Z-score,[6]; [20],-0.236 ± 0.14
same,promoter activity interaction Z-score,[6]; [21],-0.217 ± 0.25
same,promoter activity interaction Z-score,[6]; [22],-0.0806 ± 0.13
same,promoter activity interaction Z-score,[6]; [23],-0.169 ± 0.064
same,promoter activity interaction Z-score,[7]; [8],-0.194 ± 0.29
same,promoter activity interaction Z-score,[7]; [9],-0.0191 ± 0.39
same,promoter activity interaction Z-score,[7]; [10],-0.0299 ± 0.8
same,promoter activity interaction Z-score,[7]; [11],-0.292 ± 0.62
same,promoter activity interaction Z-score,[7]; [12],0.0244 ± 0.6
same,promoter activity interaction Z-score,[7]; [13],0.821 ± 0.86
same,promoter activity interaction Z-score,[7]; [14],-0.356 ± 0.33
same,promoter activity interaction Z-score,[7]; [15],0.551 ± 0.73
same,promoter activity interaction Z-score,[7]; [16],-0.426 ± 0.95
same,promoter activity interaction Z-score,[7]; [17],-0.198 ± 0.95
same,promoter activity interaction Z-score,[7]; [18],-0.855 ± 0.25
same,promoter activity interaction Z-score,[7]; [19],-0.596 ± 0.53
same,promoter activity interaction Z-score,[7]; [20],0.39 ± 0.18
same,promoter activity interaction Z-score,[7]; [21],0.271 ± 1.2
same,promoter activity interaction Z-score,[7]; [22],0.764 ± 1
same,promoter activity interaction Z-score,[7]; [23],0.351 ± 0.69
